PubChem BioAssay (Tox21)
“And” between values parts separate entries of the source, which are not always exact repeats. Equal values may be shown once. Results filed as inconclusive are left out. Where a call stands in place of a potency, no number is given. Where a structure was tested more than once in an assay, its records may differ in their call. The source made the active and inactive calls. Calls come from the whole dose curve; as a rule, active = well fitted activation curve with a large enough effect in the repeat runs; inconclusive = weak or mixed curves; inactive = flat fitted curve, though single readings scatter.

Assay: A CellTox Green Cytotoxicity Assay to monitor cytotoxicity in HepG2 cells - 16 hour (AID 1224876); note: nearly all actives have a fitted effect of over 45% in size
Details: CellTox Green fluorescence; series mostly up to 76.8 µM; cytotoxicity increase: at the top concentration
Source text: National Center for Advancing Translational Sciences [NCATS]
NIH Chemical Genomics Center [NCGC]
U.S. Environmental Protection Agency [EPA]
National Institutes of Environmental Health Sciences [NIEHS]
National Toxicology Program [NTP]
Cell-based models are critical for drug discovery. Determining the natural cytotoxic effects resulting from test compounds is an essential research activity. A CellTox Green Cytotoxicity Assay to monitor cytotoxicity in real time of continues cell culture during 40 hours of the compound treatment was used to screen Tox21 10K library compounds in HepG2 cells. CellTox Green Cytotoxicity Assay is a nonlytic, homogeneous, biofluorescent method to measure cytotoxicity in cell culture after experimental manipulation. The assay system uses a proprietary asymmetric cyanine dye that is excluded from viable cells but preferentially stains the dead cell's DNA. […] Viable cells produce no appreciable increases in fluorescence. Therefore, the fluorescence signal produced by the binding interaction with dead cell DNA is proportional to cytotoxicity.
The mixture of HepG2 cell suspension and reagents were dispensed at 600cells/6 ul/well in 1536-well tissue culture treated black solid bottom plates using a Multidrop dispenser. After the assay plates were incubated at a 37 C/5% CO2 incubator for 5 hours, 23 nL of compounds dissolved in DMSO, positive and negative controls was transferred to the assay plate by a pintool work station. The plates were incubated at 37 C for 40 hours. The fluorescence intensity were measured at 0h, 8h, 16h, 24h, 32h and 40h time points using ViewLux plate reader during compound treatment.
Potency is the fitted concentration of half-maximal effect.

SMILES	Potency	cytotoxicity increase
Cc1ccc(S(=O)(=O)NCl)cc1	inactive	
[Na+]		-7.01% (inactive)
Cc1ccc(/C(=C\CN2CCCC2)c2ccccn2)cc1	inactive	
C=C[Si](OCCOC)(OCCOC)OCCOC	inactive	
CCCCCCCC/C=C\CCCCCCCC(=O)O	inactive	
CCC(Cc1c(I)cc(I)c(N)c1I)C(=O)O (stereo not given)	inactive	
CN(C)C	inactive	
c1ccc2ncccc2c1	inactive	
NC[C@H](O)c1ccc(O)c(O)c1	inactive	
CC/C(=C(/CC)c1ccc(O)cc1)c1ccc(O)cc1	inactive	
CCOC(=O)C(C)Oc1ccc(Oc2cnc3cc(Cl)ccc3n2)cc1 (stereo not given)	inactive	
Nc1ccc(N)c(Cl)c1	inactive and 27.5 µM (active)	
COc1cc([C@H]2Oc3cc([C@H]4Oc5cc(O)cc(O)c5C(=O)[C@@H]4O)ccc3O[C@@H]2CO)ccc1O	inactive and 21.3 µM (active)	
OC[C@@H](O)[C@@H](O[C@@H]1O[C@H](CO)[C@H](O)[C@H](O)[C@H]1O)[C@H](O)[C@@H](O)CO	inactive	
Nc1ccc(O)c(N)c1	inactive	
O=[Se](O)O	inactive	
CNC[C@H](O)c1ccc(O)c(O)c1	inactive	
CC(=O)Oc1ccc(C(c2ccc(OC(C)=O)cc2)c2ccccn2)cc1	inactive	
O=C1CCc2ccccc2O1		-2.14% (inactive)
Brc1nc2ccccc2s1	inactive	

SMILES	Potency	cytotoxicity increase
CCc1cccc2c3c([nH]c12)C(CC)(CC(=O)O)OCC3 (stereo not given)	inactive	
C=CCNCC=C	inactive	
CCCCCCCCCCCCO	inactive	
CC(C)=CCO	inactive	
C=C[C@@]1(C)CC(=O)[C@]2(O)[C@@]3(C)[C@@H](O)CCC(C)(C)[C@@H]3[C@H](O)[C@H](OC(C)=O)[C@@]2(C)O1	inactive	
COC(=O)C(C)Oc1ccc(Oc2ncc(C(F)(F)F)cc2Cl)cc1 (stereo not given)	inactive	
CC1(C)O[C@@H]2C[C@H]3[C@@H]4C[C@H](F)C5=CC(=O)C=C[C@]5(C)[C@@]4(F)[C@@H](O)C[C@]3(C)[C@]2(C(=O)CO)O1	inactive	
CN1CCOCC1	inactive	
c1ccc2c(c1)ccc1cc3c(ccc4ccccc43)cc12	inactive	
OCCNCCO	inactive	
Nc1cc(Cl)c(N)c(Cl)c1	inactive	
CC(=O)[C@H]1CC[C@H]2[C@@H]3CC=C4C[C@@H](O)CC[C@]4(C)[C@H]3CC[C@]12C	inactive	
CCCCCCC(C)O (stereo not given)	inactive	
O=C(O)COCCN1CCN(C(c2ccccc2)c2ccc(Cl)cc2)CC1 (stereo not given)	inactive	
COc1ccc(C(=O)c2ccccc2O)c(O)c1	inactive	
CCCCCCOCCOCCO	inactive	
O=C(CCCN1CCC(O)(c2ccc(Cl)cc2)CC1)c1ccc(F)cc1	43.6 µM (active) and inactive	
CCC(=O)O[C@H]1[C@H](O[C@@H]2[C@@H](C)[C@H](O[C@H]3C[C@@](C)(OC)[C@@H](O)[C@H](C)O3)[C@@H](C)C(=O)O[C@H](CC)[C@@](C)(O)[C@H](O)[C@@H](C)C(=O)[C@H](C)C[C@@]2(C)O)O[C@H](C)C[C@@H]1N(C)C	inactive	
O=S1(=O)CCCO1	inactive	
Nc1cc([N+](=O)[O-])ccc1C(=O)O	inactive	
